Screening results: PubChem, The Scripps Research Institute Molecular Screening Center
S1P2 ag: S1P2 receptor agonists, primary screen, cell-based; actives 0.46% (n = 97,000); Sphingosine 1-phosphate receptor 2 (Homo sapiens), O95136; activation, % at 4.5 µM; AID 729, 2007; S1P2-expressing cell line, agonist reporter read-out; in the data active means activation above about 16%;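 further: 0% = vehicle low control and 100% = maximal reference agonist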
S1P2 antag: human S1P2 receptor antagonists, primary screen, cell-based; Sphingosine 1-phosphate receptor 2 (Homo sapiens), O95136; cell-based S1P2 antagonist assay, inhibition at 5 uM; inhibition, % at 5 µM; actives 0.21% (n = 97,000); in the data active means inhibition above about 45%;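 further: CRE beta-lactamase reporter cells expressing human S1P2 stimulated with S1P; 0% = agonist at EC80 alone and 100% = agonist plus reference antagonist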
GALR2 blocker: GALR2 antagonists in receptor-expressing cells, primary screen. actives 0.39% (n = 140,000). antagonist mode. Galanin receptor type 2 (Homo sapiens), O43603. inhibition, % at 4 µM; in the data active means inhibition above about 27%;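 further: cells stimulated with galanin 1-16 at roughly its EC80; 0% = agonist challenge control and 100% = basal control without agonist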
Target sequence (O43603 whole entry, looked up): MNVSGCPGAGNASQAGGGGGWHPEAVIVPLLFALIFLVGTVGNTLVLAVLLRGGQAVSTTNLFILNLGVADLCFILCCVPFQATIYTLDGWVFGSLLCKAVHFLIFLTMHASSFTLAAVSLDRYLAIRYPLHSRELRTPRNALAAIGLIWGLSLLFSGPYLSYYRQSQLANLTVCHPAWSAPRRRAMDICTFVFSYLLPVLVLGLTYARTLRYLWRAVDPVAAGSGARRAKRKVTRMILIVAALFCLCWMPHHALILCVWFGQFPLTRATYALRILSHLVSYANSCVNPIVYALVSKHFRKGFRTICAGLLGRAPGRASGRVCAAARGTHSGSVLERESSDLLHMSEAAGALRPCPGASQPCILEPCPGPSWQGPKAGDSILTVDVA
GALR2 ag: GALR2 receptor agonists, primary screen, cell-based | Galanin receptor type 2 (Homo sapiens), O43603 | GALR2-expressing cells, agonist activation read-out | activation, % (no concentration beside the values) | actives 0.48% (n = 140,000); in the data active means activation above about 5%, passing the limit was not always enough;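 further: 0% = vehicle buffer wells and 100% = reference agonist at full effect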
Numbers without * were called inactive; . = no result shown. Most compounds without a hit are left out; they make up all but 1.2% or so of the library.

SMILES	S1P2 ag	S1P2 antag	GALR2 blocker	GALR2 ag
COc1cccc(Nc2nnc(SCC(=O)N(CC(C)C)CC(C)C)s2)c1	-7	1	-3	-2
O=C(NCCC1=CCCCC1)c1ccc2c(c1)N(Cc1ccccc1)C(=O)CS2	-5	2	1	-1
Cc1ccc2[nH]c3c(=O)n(CCCN4CCN(C)CC4)cnc3c2c1	.	.	14	-1
COc1cc2c(cc1OC)-c1cc(N3CCCc4ccccc43)nc(=O)n1CC2	41*	-48	-2	0
COc1ccc2cnnc(SCC(=O)Nc3ccc(C(C)=O)cc3)c2c1OC	.	.	15	1
COc1ccc(N=c2oc3cc(O)ccc3cc2C(=O)NCC2CCCO2)c(OC)c1 (configuration not stated)	37*	-81	-53	68*
CCc1cccc2sc(NC(=O)c3ccc(N4C(=O)CCC4=O)cc3)nc12	.	.	4	0
OCCN1CCN(c2nc(-c3ccccc3)c3cc(Cl)ccc3n2)CC1	18*	-5	9	19*
Cc1ccc(S(=O)(=O)N/N=C/c2ccc(OCC(=O)NC(C)C)cc2)cc1	-4	24	3	-1
CCOc1cccc(Nc2cc3n(c(=O)n2)CCc2cc(OC)c(OC)cc2-3)c1	29*	-48	10	0
COc1cccc(NC(=O)c2cn(C)c(=O)c3cc(OC)c(OC)cc23)c1	28*	-29	-1	-2
COc1cc2c(cc1OC)C1=C(C#N)CN(C3CCCCC3)CN1CC2	20*	-49	-1	-1
CCCCCOC(=O)c1[nH]c2c(c1C)C(=O)CC(c1ccco1)C2 (configuration not stated)	.	.	35*	2
O=[N+]([O-])c1c(NCCCO)cc(Sc2ccc(Cl)cc2)c2nonc12	.	.	8	5.0*
O=C1c2cccc(Cl)c2C(=O)c2c1cccc2N1CCCC1	-7	10	7	-2
COc1cccc(-c2cc(C(=O)Nc3cc(C)on3)no2)c1	-5	8	-6	6.2*
C=C(C)CNC(=S)N/N=C1\CCCCc2ccccc21	.	.	6	6.1*
Cc1cccc(-n2ncc3c(NC(C)C)ncnc32)c1	.	.	27*	-2
Cc1noc2ncnc(Sc3ccccc3Cl)c12	-8	55*	10	-2
CC1(C)CC(=O)C/C(=N/NC(=O)CCCOc2ccc(Cl)cc2Cl)C1	-7	12	-12	-1
Cc1cccc(-n2c(SCc3cc(=O)n4ccsc4n3)nc3ccccc32)c1	26*	-42	0	1
c1ccc(-c2ccc(-c3cn4c(n3)CCC4)cc2)cc1	-2	-17	-4	0
c1ccc2c(c1)[nH]c1c(N3CCCC3)ncnc12	-1	23	21	0
O=C(O)CNS(=O)(=O)c1ccc(Br)s1	.	.	9	-1
CCc1nc(SCc2nc3ccccc3[nH]2)c2oc3ccccc3c2n1	36*	-33	-4	0
SMILES	S1P2 ag	S1P2 antag	GALR2 blocker	GALR2 ag
Clc1ccc2oc(-c3cccnc3NCc3ccccc3)nc2c1	25*	-18	-13	3
Cc1noc2ncnc(Sc3c(Cl)cccc3Cl)c12	-6	48*	20	-3
COc1ccc(-c2cnnn2-c2ccc(NC(=O)c3ccc(S(=O)(=O)N4CCCCC4)cc3)cc2)cc1	.	.	-1	1
CCc1ccc2[nH]c3nc(SCC(=O)NNC(=O)c4ccc(C(C)(C)C)cc4)nnc3c2c1	17*	-1	0	-4
COCCCn1c(=NC(=O)c2ccncc2)c(C#N)cc2c(=O)n3cccc(C)c3nc21	.	.	-13	5.6*
CCCc1cc(=O)[nH]c(SCC(=O)N2CCN(S(=O)(=O)c3ccc(C)cc3)C2)n1	-2	4	4	-2
CCN(C(=O)c1ccc(C(C)(C)C)cc1)c1nnc(Cn2nnc3ccccc32)s1	-10	87*	17	-2
CCOCCCNC(=O)COc1ccc(OC)cc1	-1	-26	1	-4
CCOc1ccc(-n2cc(C(=O)Nc3cccc(C)n3)c3cc(OC)c(OC)cc3c2=O)cc1	-6	2	-3	-2
O=C(CCCN1C(=O)c2ccccc2C1=O)N1CCN(c2ccccn2)CC1	-6	-13	-9	-2
CC(=O)Nc1ccccc1N(C)S(=O)(=O)c1ccc(C)cc1	-4	3	7	-2
COc1ccc(S(=O)(=O)Nc2ccc(O)c(Sc3ncn[nH]3)c2)cc1	1	-24	3	-1
O=c1c2ccccc2nc(-c2ccccc2)n1Cc1ccco1	33*	-4	-9	-1
COC(=O)c1cc2c(=O)n3ccccc3nc2n(C(C)C)c1=N	19*	-32	-4	17*
COC(=O)c1cn[nH]c1NC(=S)Nc1ccc(C)cc1Cl	-11	-19	11	-2
COc1cc(-c2nn3c(Cc4ccccc4)nnc3s2)cc(OC)c1OC	21*	-53	-31	1
Cc1ccc2nc3c(cc(C(=O)NCCCn4ccnc4)n3C)c(=O)n2c1	5	-20	8	0
CSc1cc(-c2ccccc2)n(Cc2c(Cl)cccc2Cl)c(=O)c1C#N	-3	0	-6	0
CCS(=O)(=O)N1CCC(C(=O)NCCc2ccccc2)CC1	-1	8	-1	-1
CC1Cc2nc(SCC(=O)OCc3ccccc3)n(C)c(=O)c2S1 (configuration not stated)	.	.	7	-1
CCn1c2ccccc2c2cc(NC(=O)CSc3nnc(-c4ccc(OC)cc4)n3N)ccc21	-11	30	9	5.2*
N#C/C(=C/c1ccc(N2CCCCCC2)o1)c1ccc(F)cc1	-9	80*	37*	-2
CC(C)C1N=C2c3ccccc3N=C(SCc3cc(=O)n4cc(Cl)ccc4n3)N2C1=O (configuration not stated)	25*	-34	-9	0
N#C/C(=C/c1ccc(N2CCCCCC2)o1)c1cccc(F)c1	-4	50*	11	-2
C=CCn1c(N)cc(=O)nc1SCC(=O)Nc1ccccc1	80*	-9	-6	-4
O=C1CC(c2ccccc2)n2nc(N3C(=O)c4ccccc4C3=O)nc2N1 (configuration not stated)	-5	15	7	-3
O=C(Nc1ccc(-c2nc3ncccc3o2)cc1)c1ccc(Br)o1	-1	54*	-14	3
COc1ccc(CN/C(C)=C(/C#N)C(N)=O)cc1OC	0	-19	-5	0
CCSc1ccc(-c2nn(-c3ccccc3)cc2/C=C(/C#N)C(=O)NCCCOC)cc1	.	.	0	5.9*
Cc1noc2ncnc(Sc3ccc(Cl)cc3)c12	-4	34	18	-2
